Screening data as filed in PubChem BioAssay.
Sm TGR inh: qHTS Assay for the Inhibitors of Schistosoma Mansoni Peroxiredoxins; Schistosoma mansoni thioredoxin glutathione reductase (TGR), Q962Y6; purified TGR, DTNB reduction, TNB absorbance 405 nm; 360,000 compounds, 3% hits; Potency, µM (series often up to 114 µM), for the others: top-dose activity change, negative = inhibition, hits mostly inhibitors; note: potency is the fitted concentration of half-maximal effect; % is set by controls: 0 for no effect and ±100 for the full control effect; nearly all actives have a fitted effect of over 60% in size
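TGR 20 nM + NADPH 100 uM (dispensed conc.), cpd preinc 15 min RT; start with NADPH (500 uM addition) then DTNB (15 mM addition). Kinetic TNB absorbance, 405 nm filter. Four-parameter Hill fit across titration.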
CHX counter: Cycloheximide Counterscreen for Small Molecule Inhibitors of Shiga Toxin. cell reporter, cycloheximide protein synthesis inhibition counterscreen. max response, %. 300,000 compounds, 12% hits. AID 2314, 2010; in the data active = max response mostly above about 13%, no sharp cut-off; inactive = mostly below about 14%; note: read at 38.3 µM for the half of the compounds with a filed dose; 0% is about no effect
LmPK inhibitor: qHTS Assay for Inhibitors of Leishmania Mexicana Pyruvate Kinase (LmPK); Potency, µM (series often up to 57.5 µM), for inactives: top-dose activity change, negative = inhibition, usual class: inhibitors; Q27686; 290,000 compounds, 0.37% hits; AID 1721, 2009; purified LmPK, Kinase-Glo ATP luminescence, 1 h; note: potency is the fitted concentration of half-maximal effect; % is set by controls: 0 for no effect and ±100 for the full control effect
Target sequence (Q27686 whole entry, looked up): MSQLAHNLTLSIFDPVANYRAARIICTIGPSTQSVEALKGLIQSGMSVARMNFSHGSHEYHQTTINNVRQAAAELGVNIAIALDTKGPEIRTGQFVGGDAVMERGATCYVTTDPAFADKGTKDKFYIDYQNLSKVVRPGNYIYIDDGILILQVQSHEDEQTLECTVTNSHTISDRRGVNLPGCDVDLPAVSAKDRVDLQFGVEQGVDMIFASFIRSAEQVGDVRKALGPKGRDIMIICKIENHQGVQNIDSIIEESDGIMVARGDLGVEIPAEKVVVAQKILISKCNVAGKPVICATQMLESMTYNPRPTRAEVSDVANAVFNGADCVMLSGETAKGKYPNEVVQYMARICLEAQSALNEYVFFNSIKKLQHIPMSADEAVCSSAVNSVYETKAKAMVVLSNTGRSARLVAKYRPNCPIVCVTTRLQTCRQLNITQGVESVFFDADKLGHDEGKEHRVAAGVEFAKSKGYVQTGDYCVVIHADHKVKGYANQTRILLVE
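Purified LmPK (0.1 nM) converted ADP (0.1 mM) to ATP with PEP (0.5 mM) in imidazole buffer pH 7.2 with KCl and MgCl2, 1 h at room temperature. ATP was read by Kinase-Glo luminescence; data normalized to uninhibited and no-enzyme controls.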
Shiga inhibitor: A qHTS for Small Molecule Inhibitors of Shiga Toxin. Vero cells, Shiga toxin protein synthesis inhibition reporter. inhibition, % at 38.7 µM. 290,000 compounds, 9.2% hits. AID 2315, 2010; in the data active = inhibition mostly above about 28%, no sharp cut-off; inactive = mostly below about 43%; note: 0% is about no effect
Tb PYK inh: qHTS of Trypanosoma Brucei Inhibitors. pyruvate kinase (Trypanosoma brucei), Q57TT1. TbPYK enzyme, Kinase-Glo Plus ATP luminescence, 45 min. Potency, µM (doses to about 76.8 µM), without a hit: at the highest dose activity, negative = inhibition, usual class: inhibitors. 410,000 compounds, 0.12% hits; note: potency is the fitted concentration of half-maximal effect; % is set by controls: 0 for no effect and ±100 for the full control effect; nearly all actives have a fitted effect of over 50% in size
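Enzyme and substrate buffer are dispensed first and compound is pin-transferred. ADP at 130 uM final then starts the reaction, which runs 45 min at room temperature. Detection reagent is added for 10 min before luminescence is imaged.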
Giardia FBPA inh: qHTS Assay for Inhibitors of Fructose-1,6-bisphosphate Aldolase from Giardia Lamblia; purified Giardia FBPA; A8B2U2; 290,000 compounds, 0.71% hits; Potency, µM (series often up to 59.6 µM), for inactives: top-dose activity, negative = inhibition, most hits filed as inhibitors; note: potency is the fitted concentration of half-maximal effect; % is set by controls: 0 for no effect and ±100 for the full control effect; nearly all actives have a fitted effect of over 55% in size
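Giardia FBPA (40 nM reagent) was preincubated 10 min at RT with compound (up to 57.5 uM final), then substrate plus GAPDH/TPI/NAD/arsenate coupling system with diaphorase/resazurin was added; resorufin fluorescence (525/598 nm) was read after 20 min.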
* = called active by the depositor; i = inactive; ? = inconclusive; · = not tested or not shown; [ ] = remark or other dose. Only a selection was taken, and hits are over-represented in it overall. Unless noted, calls come from the whole dose curve; as a rule, active = well fitted curve in the direction sought with a large enough effect; inconclusive = small, poorly fitted or top-dose-only effect, or another doubt; inactive = no such curve, though single readings can be large; an effect the other way counts as inactive or inconclusive.

SMILES	Sm TGR inh	CHX counter	LmPK inhibitor	Shiga inhibitor	Tb PYK inh	Giardia FBPA inh
CSc1ccc(/C=C/c2nc3ccccc3n2S(=O)(=O)c2ccc(Br)cc2)cc1	11.2%	·	·	·	-24.3%	·
CC(C)c1ccc(/C=N/NC(=O)CC(=O)NC2CCCCC2)cc1	37.8%	-6.2	-0.1%	25.0	5.9%	4.5%
Cc1cccc(CN(C)C[C@H]2OCc3cnnn3CCCC(=O)N([C@H](C)CO)C[C@@H]2C)c1	·	·	·	·	-6.5%	·
COc1cc(Br)c(CNCCc2ccc3c(c2)OCO3)cc1OC	-31.3%	-3.1	-1.3%	-7.6	3.5%	?
CC(OC(=O)/C=C/c1ccco1)C(=O)NC1CCCCC1C (centres undefined)	44.7µM*	·	·	·	-0.8%	·
O=C1N/C(=N/Nc2ccccc2)S/C1=C\c1ccccc1	1.9%	22.3*	-27.2%	37.1	-16.5%	?
O=C(CCl)N1c2ccccc2SCC1c1ccccc1 (centres undefined)	2.82µM*	11.0	-6.3%	13.0	-15.3%	-3.7%
CSc1nc2ccc(NC(=O)C3=NN(c4ccccc4)C(=O)CC3)cc2s1	-23.4%	6.3	-3.6%	17.2	2.4%	-27.0%
COc1ccc(NC(=O)c2c(C)oc3ccc(O)c(CN4CCN(Cc5ccccc5)CC4)c23)cc1Cl	-13.7%	·	·	·	3.5%	·
Clc1cccc(Cl)c1CNc1ccc(N2CCCC2)cc1	?	20.5*	-8.0%	85.4	?	?
Cc1ccc(-c2nnc(Nc3ccc4c(c3)OCO4)c3ccccc23)cc1S(N)(=O)=O	4.2%	-3.6	5.5%	-13.6	-6.6%	-17.2%
Cc1ccc(-c2nnnn2-c2ccc(C)cc2)cc1	10.2%	11.2	8.7%	23.3	-3.8%	-7.0%
COc1ccc(C(=O)NC(=S)N2CCOCC2)cc1[N+](=O)[O-]	4.2%	-2.9	-7.5%	-16.3	?	·
Cc1cc(C(=O)N/N=C/c2cccc([N+](=O)[O-])c2O)n[nH]1	-14.8%	18.3*	-2.9%	19.5	5.9%	?
CC(C)C(=O)Nc1ccc(NC(=O)c2ccccn2)cn1	2.3%	26.5*	?	41.6*	-13.7%	-17.1%
O=C(Nc1sc2c(c1C(=O)O)CCCC2)c1cccs1	-3.1%	27.2*	-14.5%	127.4*	·	-13.1%
COc1ccc(OCC(=O)Nc2cc(-c3nc4ccccc4o3)ccc2Cl)cc1	2.9%	·	·	·	0.6%	·
CSCC(=O)Nc1cc(C)on1	11.3%	-1.9	-0.5%	5.6	2.8%	5.3%
CCc1nn(CC(=O)N2CCCCC2)c(=O)c2cc3sccc3n12	-1.3%	·	·	·	-8.6%	·
COc1ccc(N2CCN(C(=O)c3cc4cc(Cl)ccc4[nH]3)CC2)cc1	-5.7%	19.2*	5.3%	12.9	-5.7%	-22.5%
O=C(NC(=S)NNC(=O)c1cc2ccccc2cc1O)c1ccco1	-22.0%	6.7	4.3%	13.8	-6.1%	12.3%
NC(=O)c1ccc(N=Cc2c(O)n(Cc3ccco3)c(=O)[nH]c2=O)cc1	39.8µM*	-5.1	20.5%	-8.0	-15.3%	-12.1%
O=[N+]([O-])c1ccc2nc(C(O)C(O)c3nc4ccc([N+](=O)[O-])cc4[nH]3)[nH]c2c1 (centres undefined)	-0.3%	21.8*	15.2%	·	-3.0%	-15.9%
Cc1ccc(NC(=O)CNC(=O)c2ccco2)cc1	0.3%	33.4*	-0.7%	47.9*	-1.6%	-0.7%
COc1ccc(-c2onc(C)c2C)cc1S(=O)(=O)N1CCc2ccccc21	-0.2%	·	·	·	2.5%	·
SMILES	Sm TGR inh	CHX counter	LmPK inhibitor	Shiga inhibitor	Tb PYK inh	Giardia FBPA inh
COc1ccc(C(=O)Nc2ccnn2C2CCN(C(=O)c3cnsn3)CC2)cc1	-27.3%	20.1*	12.0%	53.6	-4.2%	-1.8%
CCCn1ccc2c(OCC(=O)Nc3ccc(OC)c(OC)c3)cccc2c1=O	-1.5%	·	·	·	1.2%	·
O=C(NCc1ccc2c(c1)OCO2)c1cc(Cl)ccc1Cl	-19.8%	13.4*	-0.3%	·	-4.8%	-0.6%
O=c1c(C(c2ccc(O)cc2)c2c(O)nc3n(c2=O)CCCS3)c(O)nc2n1CCCS2	56.2µM*	-4.1	4.8%	-9.7	-16.1%	-7.2%
CCCCN(C)CCNC(=O)C1CCCN(S(=O)(=O)c2ccc3c(c2)oc(=O)n3C)C1 (centres undefined)	0.0%	·	·	·	2.0%	·
O=C(Cn1c(=O)n(Cc2ccco2)c(=O)c2c3c(sc21)CCCCC3)Nc1ccccc1	10µM*	5.9	2.1%	14.5	-8.4%	-8.2%
CC(=O)c1cnc(-c2ccccn2)s1	1.5%	34.3*	-3.3%	22.9	-11.1%	-15.5%
